Source: the supplement of paper PMC8728848
Only a selection was taken, and the strongest signals are over-represented in it overall.

Legend:
Experiment in all cases: glycan array binding signal (z-score within array); higher = stronger binding
Conditions in all cases: glycan notation: IUPAC condensed, linker removed
[1] = target: Fuc(a1-2)Gal(b1-3)GalNAc(b1-3)Gal(a1-4)Gal(b1-4)Glc
Procedure, shortened: (§1)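 The binding signal is a Z-score computed within each array. Data were drawn from 3228 arrays in the Consortium for Functional Glycomics database, restricted to those with a known protein sequence. Scores were averaged over arrays of the same protein sequence at different concentrations or buffers, and over linkers, and negative values can be taken as non-binding.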

[2] = target: Fuc(a1-2)Gal(b1-3)GlcNAc(b1-3)Gal(b1-4)Glc
Procedure, shortened: as §1

Fuc(a1-2)Gal(b1-4)GlcNAc = target: Fuc(a1-2)Gal(b1-4)GlcNAc
Procedure, shortened: as §1

[3] = target: Fuc(a1-2)Gal(b1-4)GlcNAc(b1-6)GalNAc
Procedure, shortened: as §1

[4] = target: Fuc(a1-2)Gal(b1-4)[Fuc(a1-3)]GlcNAc(b1-2)Man(a1-3)[Fuc(a1-2)Gal(b1-4)[Fuc(a1-3)]GlcNAc(b1-2)Man(a1-6)]Man(b1-4)GlcNAc(b1-4)GlcNAc
Procedure, shortened: as §1

[5] = target: Fuc(a1-2)Gal6S(b1-3)GlcNAc6S
Procedure, shortened: as §1

[6] = target: Fuc(a1-2)[GalNAc(a1-3)]Gal(b1-3)GlcNAc
Procedure, shortened: as §1

[7] = target: Fuc(a1-2)[GalNAc(a1-3)]Gal(b1-3)GlcNAc(b1-6)GalNAc
Procedure, shortened: as §1

[8] = target: Fuc(a1-2)[GalNAc(a1-3)]Gal(b1-4)[Fuc(a1-3)]GlcNAc(b1-3)GalNAc
Procedure, shortened: as §1

Gal(a1-3)Gal(b1-3)GlcNAc = target: Gal(a1-3)Gal(b1-3)GlcNAc
Procedure, shortened: as §1

[9] = target: Gal(b1-3)[GlcNAc(b1-6)]GalNAc
Procedure, shortened: as §1

[10] = target: Gal(b1-4)GlcNAc(a1-6)Gal(b1-4)GlcNAc
Procedure, shortened: as §1

[11] = target: Gal(b1-4)GlcNAc(b1-2)Man(a1-3)[Man(a1-6)]Man(b1-4)GlcNAc(b1-4)GlcNAc
Procedure, shortened: as §1

[12] = target: Gal(b1-4)GlcNAc(b1-2)[Gal(b1-4)GlcNAc(b1-6)]Man(a1-6)[GlcNAc(b1-4)][Gal(b1-4)GlcNAc(b1-2)Man(a1-3)]Man(b1-4)GlcNAc(b1-4)GlcNAc
Procedure, shortened: as §1

[13] = target: Gal(b1-4)GlcNAc(b1-3)Gal(b1-3)GalNAc
Procedure, shortened: as §1

[14] = target: Gal(b1-4)GlcNAc(b1-3)Gal(b1-4)GlcNAc(b1-3)Gal(b1-4)GlcNAc(b1-3)Gal(b1-4)GlcNAc(b1-3)Gal(b1-4)GlcNAc(b1-2)Man(a1-3)[Gal(b1-4)GlcNAc(b1-3)Gal(b1-4)GlcNAc(b1-3)Gal(b1-4)GlcNAc(b1-3)Gal(b1-4)GlcNAc(b1-3)Gal(b1-4)GlcNAc(b1-2)Man(a1-6)]Man(b1-4)GlcNAc(b1-4)GlcNAc
Procedure, shortened: as §1

[15] = target: Gal(b1-4)GlcNAc(b1-3)Gal(b1-4)[Fuc(a1-3)GlcNAc(b1-6)]Gal(b1-4)Glc
Procedure, shortened: as §1

[16] = target: Gal(b1-4)GlcNAc(b1-3)[Gal(b1-4)GlcNAc(b1-6)]GalNAc
Procedure, shortened: as §1

Gal(b1-4)GlcNAc6P = target: Gal(b1-4)GlcNAc6P
Procedure, shortened: as §1

Gal6S(b1-3)GlcNAc6S = target: Gal6S(b1-3)GlcNAc6S
Procedure, shortened: as §1

Gal6S(b1-4)GlcNAc6S = target: Gal6S(b1-4)GlcNAc6S
Procedure, shortened: as §1

GalNAc(b1-4)Gal(b1-4)Glc = target: GalNAc(b1-4)Gal(b1-4)Glc
Procedure, shortened: as §1

GalNAc3S(b1-4)GlcNAc3S = target: GalNAc3S(b1-4)GlcNAc3S
Procedure, shortened: as §1

[17] = target: GlcNAc(b1-3)Gal(b1-4)GlcNAc(b1-3)Gal(b1-4)GlcNAc(b1-3)Gal(b1-4)GlcNAc(b1-2)Man(a1-3)[GlcNAc(b1-3)Gal(b1-4)GlcNAc(b1-3)Gal(b1-4)GlcNAc(b1-3)Gal(b1-4)GlcNAc(b1-2)Man(a1-6)]Man(b1-4)GlcNAc(b1-4)GlcNAc
Procedure, shortened: as §1

[18] = target: GlcNAc(b1-3)[GlcNAc(b1-6)]Gal(b1-4)GlcNAc
Procedure, shortened: as §1

Neu5Ac(a2-3)Gal = target: Neu5Ac(a2-3)Gal
Procedure, shortened: as §1

[19] = target: Neu5Ac(a2-3)Gal(b1-4)GlcNAc(b1-6)[Neu5Ac(a2-3)Gal(b1-3)]GalNAc
Procedure, shortened: as §1

[20] = target: Neu5Ac(a2-3)Gal(b1-4)GlcNAc6S
Procedure, shortened: as §1

[21] = target: Neu5Ac(a2-3)Gal6S(b1-4)GlcNAc
Procedure, shortened: as §1

[22] = target: Neu5Ac(a2-3)[Neu5Ac(a2-6)]GalNAc
Procedure, shortened: as §1

[23] = target: Neu5Ac(a2-6)Gal(b1-4)GlcNAc(b1-2)Man(a1-3)[Gal(b1-4)GlcNAc(b1-2)Man(a1-6)]Man(b1-4)GlcNAc(b1-4)GlcNAc
Procedure, shortened: as §1

[24] = target: Neu5Ac(a2-6)Gal(b1-4)GlcNAc(b1-3)Gal(b1-4)GlcNAc(b1-3)GalNAc
Procedure, shortened: as §1

[25] = target: Neu5Ac(a2-6)GalNAc(b1-4)GlcNAc6S
Procedure, shortened: as §1

Neu5Ac(a2-8)Neu5Ac = target: Neu5Ac(a2-8)Neu5Ac
Procedure, shortened: as §1

[26] = target: Neu5Ac(a2-8)Neu5Ac(a2-3)[Gal(b1-3)GalNAc(b1-4)]Gal(b1-4)Glc
Procedure, shortened: as §1

[27] = target: Neu5Gc(a2-3)Gal(b1-3)GlcNAc
Procedure, shortened: as §1

Neu5Gc(a2-6)GalNAc = target: Neu5Gc(a2-6)GalNAc
Procedure, shortened: as §1

[28] = target: Neu5Gc(b2-6)Gal(b1-4)GlcNAc
Procedure, shortened: as §1

B1: Siglec-7-SA-PE-180 (Homo sapiens), Q9Y286 (protein)
chain: MLLLLLLPLLWGRERVEGQKSNRKDYSLTMQSSVTVQEGMCVHVRCSFSYPVDSQTDSDPVHGYWFRAGNDISWKAPVATNNPAWAVQEETRDRFHLLGDPQTKNCTLSIRDARMSDAGRYFFRMEKGNIKWNYKYDQLSVNVTALTHRPNILIPGTLESGCFQNLTCSVPWACEQGTPPMISWMGTSVSPLHPSTTRSSVLTLIPQPQHHGTSLTCQVTLPGAGVTTNRTIQLNVSYPPQNLTVTVFQGEGTASTALGNSSSLSVLEGQSLRLVCAVDSNPPARLSWTWRSLTLYPSQPSNPLVLELQVHLGDEGEFTCRAQNSLGSQHVSLNLSLQQEYTGKMRPVSGVLLGAVGGAGATALVFLSFCVIFIVVRSCRKKSARPAADVGDIGMKDANTIRGSASQGNLTESWADDNPRHHGLAAHSSGEEREIQYAPLSFHKGEPQDLSGQEATNNEYSEIKIPK
glycan array binding signal (z-score) [1]: -0.254
glycan array binding signal (z-score) [2]: -0.174
glycan array binding signal (z-score) (Fuc(a1-2)Gal(b1-4)GlcNAc): -0.302
glycan array binding signal (z-score) [3]: -0.066
glycan array binding signal (z-score) [4]: -0.133
glycan array binding signal (z-score) [5]: 2.66
glycan array binding signal (z-score) [6]: -0.313
glycan array binding signal (z-score) [7]: -0.099
glycan array binding signal (z-score) [8]: 10.7
glycan array binding signal (z-score) (Gal(a1-3)Gal(b1-3)GlcNAc): -0.363
glycan array binding signal (z-score) [9]: -0.225
glycan array binding signal (z-score) [10]: -0.267
glycan array binding signal (z-score) [11]: 0.048
glycan array binding signal (z-score) [12]: -0.412
glycan array binding signal (z-score) [13]: -0.464
glycan array binding signal (z-score) [14]: -0.144
glycan array binding signal (z-score) [15]: -0.383
glycan array binding signal (z-score) [16]: -0.453
glycan array binding signal (z-score) (Gal(b1-4)GlcNAc6P): 0.085
glycan array binding signal (z-score) (Gal6S(b1-3)GlcNAc6S): 2.28
glycan array binding signal (z-score) (Gal6S(b1-4)GlcNAc6S): 2.43
glycan array binding signal (z-score) (GalNAc(b1-4)Gal(b1-4)Glc): 0.174
glycan array binding signal (z-score) (GalNAc3S(b1-4)GlcNAc3S): 2.05
glycan array binding signal (z-score) [17]: 0.059
glycan array binding signal (z-score) [18]: -0.346
glycan array binding signal (z-score) (Neu5Ac(a2-3)Gal): 2.25
glycan array binding signal (z-score) [19]: -0.035
glycan array binding signal (z-score) [20]: 4.5
glycan array binding signal (z-score) [21]: 2.67
glycan array binding signal (z-score) [22]: 3.03
glycan array binding signal (z-score) [23]: -0.303
glycan array binding signal (z-score) [24]: -0.587
glycan array binding signal (z-score) [25]: 0.866
glycan array binding signal (z-score) (Neu5Ac(a2-8)Neu5Ac): 2.11
glycan array binding signal (z-score) [26]: -0.067
glycan array binding signal (z-score) [27]: -0.155
glycan array binding signal (z-score) (Neu5Gc(a2-6)GalNAc): 2.26
glycan array binding signal (z-score) [28]: -0.05
